Most compounds without a hit are left out; they make up all but 19% or so of the library.
TGFb SMAD3 inh – qHTS for Inhibitors of TGF-b. Potency, µM (titrated, usually from 46.1 µM), for inactives: at the highest dose activity, negative = inhibition, actives largely listed as inhibitors. 410,000 tested, 1.2% active. HepG2 CAGA-GFP TGF-b/SMAD3 reporter, GFP fluorescence, 18 h; TGF-beta stimulated, 500 pg/mL final; also: potency is read from the fitted curve at half-maximal effect; % is scaled to controls: 0 for no effect and ±100 for the full control effect; nearly all actives have a fitted effect of over 65% in size
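Read-out: total well GFP (ex488/em500-530) summed from mean per-cell fluorescence. Cells: HEPG2 CAGA-GFP, 1% FBS DMEM, 18 h at 37 degrees C with 500 pg/mL final TGF-beta. Unstimulated wells served as the full-inhibition control; stimulated DMSO wells = 0%.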
IL1B secr inh – qHTS for Inhibitors of Inflammasome Signaling: IL-1-beta AlphaLISA Primary Screen; THP-1 LPS/ATP IL-1B secretion, AlphaLISA, 16 h; stronger effect = lower value; activity change, % at 57.5 µM; 360,000 tested, 4.7% active; AID 743279, 2014; in the data active = activity change below about -50%; inconclusive = mostly about -30% to -49%; also: % is scaled to controls: 0 for no effect and ±100 for the full control effect
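THP-1 cells pretreated 1 hr with compounds (up to 57.5 uM final), then stimulated with LPS (250 ng/mL final) plus ATP (1.25 mM final); secreted IL-1B measured by AlphaLISA after 16 hr, decreased signal indicating inhibition.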
DT40 TDP1 no CPT – qHTS for Inhibitors of human tyrosyl-DNA phosphodiesterase 1 (TDP1): qHTS in cells in absence of CPT; DT40 Tdp1-/- hTDP1 cells, no CPT, ATP luminescence, 48 h; 420,000 tested, 15% active; Potency, µM (titrated, usually from 46.2 µM), for inactives: at the highest dose activity change, negative = growth inhibition, most hits filed as inhibitors; AID 686978, 2013; also: potency is read from the fitted curve at half-maximal effect; % is scaled to controls: 0 for no effect and ±100 for the full control effect; nearly all actives have a fitted effect of over 55% in size
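DT40 Tdp1-/-;hTDP1 cells, no CPT (DMSO vehicle only), 400 cells/well; compounds pin-transferred; ≥48 hr, 37 °C; CellTiter-Glo 30 min RT dark, luminescence read.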
TDP1 block – qHTS Assay for Inhibitors of Tyrosyl-DNA Phosphodiesterase (TDP1); Tyrosyl-DNA phosphodiesterase 1 (Homo sapiens), Q9NUW8; recombinant TDP1, AlphaScreen DNA substrate cleavage; Potency, µM (top dose mostly 130 µM), without a hit: top-dose activity change, negative = inhibition, most hits filed as inhibitors; 350,000 tested, 0.28% active; AID 485290, 2010; also: potency is read from the fitted curve at half-maximal effect; % is scaled to controls: 0 for no effect and ±100 for the full control effect; nearly all actives have a fitted effect of over 40% in size
Target sequence (Q9NUW8 whole entry, looked up): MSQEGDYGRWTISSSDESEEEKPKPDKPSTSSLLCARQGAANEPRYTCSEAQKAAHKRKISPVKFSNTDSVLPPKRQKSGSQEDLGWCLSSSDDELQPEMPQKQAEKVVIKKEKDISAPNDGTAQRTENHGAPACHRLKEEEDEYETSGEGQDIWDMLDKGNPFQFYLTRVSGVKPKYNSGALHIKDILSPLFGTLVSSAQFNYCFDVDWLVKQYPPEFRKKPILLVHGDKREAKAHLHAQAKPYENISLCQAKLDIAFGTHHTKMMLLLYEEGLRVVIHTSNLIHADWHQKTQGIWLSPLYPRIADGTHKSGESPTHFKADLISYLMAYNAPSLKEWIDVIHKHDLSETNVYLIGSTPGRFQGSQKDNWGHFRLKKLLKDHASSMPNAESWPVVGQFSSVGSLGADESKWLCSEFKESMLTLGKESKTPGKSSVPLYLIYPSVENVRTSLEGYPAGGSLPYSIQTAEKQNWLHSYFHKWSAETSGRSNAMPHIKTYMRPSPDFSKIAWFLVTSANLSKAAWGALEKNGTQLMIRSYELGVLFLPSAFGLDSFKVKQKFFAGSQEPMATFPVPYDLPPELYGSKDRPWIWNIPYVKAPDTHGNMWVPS
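E. coli-derived human Tdp1, 1 nM final. Cpd preinc 15 min RT; substrate 15 nM final, 5 min RT; AS bead mix 10 ug/ml final, 10 min RT. Signal loss = tyrosine-FITC cleavage. No-enzyme wells = max signal.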
HepG2 viability – qHTS for Inhibitors of TGF-b: Cytotox Counterscreen; Potency, µM (titrated, usually from 46.1 µM), inactives show at the top dose activity change, negative = cytotoxicity, hits mostly cytotoxic; AID 588856, 2011; 410,000 tested, 0.76% active; HepG2 CAGA-GFP viability, ATP luminescence, 18 h; also: potency is read from the fitted curve at half-maximal effect
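CellTiter-Glo luminescence gave cytotoxicity after 18 hours at 37 degrees C. The cells were HepG2 CAGA-GFP in 1% FBS DMEM, stimulated with 500 pg/mL TGF-beta after compound addition. %Activity was normalised to no-cell wells (complete cell-killing) and DMSO (no toxicity), and curves were fitted and classified.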
TDP1 cell CPT – qHTS for Inhibitors of human tyrosyl-DNA phosphodiesterase 1 (TDP1): qHTS in cells in presence of CPT | chicken DT40 Tdp1-/-;hTDP1 cells + 20 nM CPT, ATP luminescence, 48 h | Potency, µM (highest dose often 46.2 µM), for the others: top-dose activity change, negative = growth inhibition, hits mostly inhibitors | 420,000 tested, 12% active; also: potency is read from the fitted curve at half-maximal effect; % is scaled to controls: 0 for no effect and ±100 for the full control effect; nearly all actives have a fitted effect of over 55% in size
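Chicken DT40 Tdp1-/- cells complemented with human TDP1, 400 cells/well, exposed to compounds plus 20 nM camptothecin for at least 48 h at 37 C; viability read as ATP content by CellTiter-Glo luminescence.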
The depositor's hits bear a star; i = inactive; ? = inconclusive; / = no result shown; [ ] = another dose, or the depositor's remark. Unless noted, calls follow the shape of the dose curve; as a rule, active = well fitted curve in the direction sought with a large enough effect; inconclusive = small, poorly fitted or top-dose-only effect, or another doubt; inactive = no such curve, though single readings can be large; an effect the other way counts as inactive or inconclusive.

SMILES | TGFb SMAD3 inh | IL1B secr inh | DT40 TDP1 no CPT | TDP1 block | HepG2 viability | TDP1 cell CPT
Cc1nc2c(C)cccc2cc1C(=O)N/N=C/c1ccc(N(C)C)cc1 | 4% | 28 | 12µM* | 6% | -16% | 5.8µM*
COC(=O)/C(=N/Nc1ccc(C)cc1)N1CCCc2ccccc21 | -14% | ? | ? | 5% | 2% | 12µM*
COc1cccc(NC(=O)c2oc3ccc(S(=O)(=O)N4CCC5(CC4)OCCO5)cc3c2C)c1 | 0% | / | 5.2µM* | 8% | -27% | 5.8µM*
CCc1ccc(NC(=O)c2cc3c([nH]c2=O)CC(C)(C)CC3=O)cc1 | 29% | / | 4% | 2% | 10% | 1%
CO[C@H]1O[C@@H]2O[C@@]3(C)CC[C@H]4[C@H](C)CC[C@@H]([C@H]1C)[C@@]24OO3 | / | / | 1.5µM* | / | / | 2.7µM*
CN(CC(=O)Nc1cccc(F)c1)C(=O)/C=C/c1ccc2ccccc2n1 | ? | -51* | 0% | -6% | -17% | ?
CCN(CC)CCC(c1ccc(OC)cc1)c1c(O)cc(OC)cc1OC (centres undefined) | ? | -19 | ? | 5% | -29% | 21µM*
CCCCOCCCNC(=O)C[C@@H]1C[C@@]2(C(=O)OC)CCCCC=C2N(Cc2ccc3c(c2)OCO3)C1=O | / | -13 | ? | / | / | ?
Fc1ccc(Nc2nc(SCc3ccccc3F)nc3ccccc23)cc1 | ? | / | 16µM* | 4% | -104% | 16µM*
CCOCCc1nn2c(=O)cc(COC(=O)Cc3ccccc3)nc2s1 | 6% | / | -8% | 5% | -22% | 4%
COc1ccc(/C=C2\C(=O)OCc3cc(OC)c(OC)cc32)cc1OC | -3% | -51* | -35% | 5% | -7% | ?
Cc1nc(NC(=O)c2ccccc2)sc1-c1csc(Nc2ccc(Cl)cc2)n1 | / | / | / | 6% | / | /
CCn1c2ccccc2c2cc(NC(=O)CNCC3CCCO3)ccc21 (centres undefined) | 21% | -52* | ? | 4% | -2% | ?
CC(C)(C)NS(=O)(=O)c1ccc(CCC(=O)NCc2ccccn2)cc1 | -20% | 42 | 17% | 5% | 1% | -12%
Cc1ccc(-n2cnc(N)c2C(=O)c2cccc([N+](=O)[O-])c2)cc1 | 15% | / | 29µM* | 4% | -3% | ?
CC1CCN(c2nn3c(=O)c(C(=O)NCCc4ccccc4)cnc3s2)CC1 | ? | / | ? | -5% | -20% | 9.2µM*
O=C(NCC1(N2CCOCC2)CCCC1)c1cnn(-c2nccc(-c3ccco3)n2)c1C1CC1 | / | / | -29% | / | / | ?
CCCCC(=O)N(C)c1c(CC)nc2c(OCC3CCCCC3)cccn12 | ? | -22 | 21µM* | / | -50% | ?
COc1ccc2c(c1)C/C(=C\c1ccc(N(C)C)cc1)C2=O | 183% | / | ? | / | -25% | ?
CCOC(=O)C1Nc2c(cc(C(F)(F)F)cc2[N+](=O)[O-])C2c3ccccc3CC12 (centres undefined) | ? | 12 | ? | / | -37% | 18µM*
CCn1c(CC(=O)Nc2ccc(F)cc2)nnc1SCC(=O)Nc1nncs1 | 4% | 12 | 11% | -10% | -4% | -20%
CCCn1c(=O)n(C)c(=O)c2c(SCC(=O)NCC(c3ccccc3)N(C)C)nc(CC(C)C)nc21 (centres undefined) | 4% | ? | 18µM* | 6% | 0% | 21µM*
O=C(COC(=O)CSc1ccc([N+](=O)[O-])cc1)NCc1ccco1 | -1% | 6 | -8% | -1% | 0% | -7%
COc1ccc(CN2CCC3C=CCC(C(=O)O)C3C2=O)cc1OC (centres undefined) | -4% | / | / | 8% | -13% | /
O=C(NCc1ccc(F)cc1)c1ccc2oc(=O)n(Cc3ccccc3)c2c1 | -12% | / | ? | 4% | -8% | ?
SMILES | TGFb SMAD3 inh | IL1B secr inh | DT40 TDP1 no CPT | TDP1 block | HepG2 viability | TDP1 cell CPT
CCCCn1c(SCC(=O)OCC)nc2c(sc(=S)n2-c2ccccc2OC)c1=O | 1% | 13 | -29% | / | -4% | -9%
Cc1ccc(C)c(C(C)NC(=O)C2CCCC2)c1 (centres undefined) | 1% | 10 | 7% | 4% | 0% | 8%
COc1ccccc1CNCC(c1ccccc1)c1ccccc1 | / | / | / | 5%[0.0935 µM] | / | /
CCCn1ccc2c(OCC(=O)NCc3ccccc3Cl)cccc2c1=O | -30% | / | 23µM* | 3% | -35% | ?
CC(C)CCNc1nc(Nc2ccccc2)c2cnn(C)c2n1 | ? | / | 23µM* | 9% | -103% | 23µM*
c1ccc(-c2nnc(-c3ccco3)o2)cc1 | 8% | 4 | -3% | 2% | -25% | -3%
O=C(N/N=C1\CCc2ccccc21)c1ccccc1O | -18% | i | 23µM* | 8% | -71% | -24%
COc1ccc(-c2ccc(/C=N/NC(=O)Cc3nnc(N)s3)o2)cc1Cl | -8% | -16 | 18µM* | 8% | -18% | ?
COc1cc(S(=O)(=O)Nc2ccc(C)cc2)ccc1N=Cc1c(C)[nH]n(-c2ccc(C)cc2)c1=O | 20% | -7 | 13µM* | -3% | -10% | -23%
COc1ccc(S(=O)(=O)Nc2cccc3c2O[C@H](CN(C)C(=O)NC(C)C)[C@@H](C)CN([C@H](C)CO)C3=O)cc1 | 11% | 0 | 4% | -1% | -12% | -19%

Screening results from PubChem BioAssay.
